Measured values reported in publication PMC4552634, “A New Set of Chemical Starting Points with Plasmodium falciparum Transmission-Blocking Potential for Antimalarial Drug Discovery” (PLoS ONE, 2015).
Out of some 13,000 compounds screened, about 3,200 (25%) showed an effect of 50% or more. Some of the results follow.

Each compound was assayed on P. falciparum stage V gametocytes. Conditions: 48 h, 5 µM; inhibitor.
Set-up: BacTiter-Glo ATP luminescence viability of purified stage V gametocytes in 384-well plates, per cent inhibition versus DMSO

Structure (SMILES)	% Inhibition
CCNCCCC(C)Nc1ccnc2cc(Cl)ccc12 (stereo not drawn) [TCMDC-125876]	27.58%
CCc1c(C)nc(-n2nc(C)cc2NC(=O)CCc2ccccc2)[nH]c1=O [TCMDC-124934]	-11.5%
COc1ccc(CNCCCCCCNCCc2ccc(Cl)cc2)cc1OC [TCMDC-131282]	88.88%
CN(C)c1ccc(CN2CCCCC(NC(=O)c3cc(-c4ccccc4F)cs3)C2)cc1 (stereo not drawn) [TCMDC-134471]	-62.25%
Cc1c(F)cc(C(=O)NC2CC2)cc1-c1ccc2c(cnn2S(=O)(=O)c2ccc(C#N)cc2)c1 [TCMDC-135240]	-5.005%
Nc1ccc2nc(C=Cc3ccccc3)[nH]c2c1 [TCMDC-124430]	29.38%
CCCCCn1c(Sc2ccc(C#N)c([N+](=O)[O-])c2)nnc1-c1cccs1 [TCMDC-135585]	31.33%
CCNc1cc(C(=O)N[C@@H](Cc2ccccc2)[C@H](O)CN[C@H]2CCc3ccccc32)cc(N2CCCC2=O)c1 [TCMDC-138917]	52.85%
Cc1ccc2c(c1)c(C1CCN(C(=O)c3ccc([N+](=O)[O-])o3)CC1)cn2C [TCMDC-124787]	93.47%
Cc1cc(C(=O)Nc2ccc3c(c2)CCN3C2CCN(Cc3csc4ccccc34)C2)no1 (stereo not drawn) [TCMDC-135082]	15.45%
Cc1noc(C)c1-c1cccc(CNCc2ccc(-c3cccc(-c4nc5cc(C(F)(F)F)ccc5[nH]4)c3)cc2)c1.O=C(O)C(F)(F)F [TCMDC-133051]	-9.881%
Cc1onc(-c2ccccc2)c1C(=O)Nc1nc(-c2ccccn2)nc2ccsc12 [TCMDC-135272]	-61.64%
CN1CCC(C(=O)N(Cc2ccc(-c3ccc(CNCCc4ccc(S(C)(=O)=O)cc4)cn3)cc2)C2Cc3ccccc3C2)CC1 [TCMDC-141508]	99.19%
CC(Cc1ccc(NC(=O)[C@H](C)NCCc2cccc(Cl)c2)cc1)NCCc1cccc(Cl)c1 (stereo partly drawn) [TCMDC-139830]	21.29%
Cc1ccc(NC(=O)N2CCCN(CCCCCNC(=O)/C=C/c3ccc(Cl)c(Cl)c3)CC2)cc1C [TCMDC-135747]	-47.01%
CSc1nccc(-c2ccc3ccnc(N)c3c2)n1 [TCMDC-136641]	63.58%
COc1ccc(C2CCN(C#N)C2)cc1OC1CCCC1 (stereo not drawn) [TCMDC-131880]	32.2%
O=C(Nc1cccc(-c2cccc(-c3nc4ccc(F)cc4[nH]3)c2)c1)c1ccoc1 [TCMDC-136841]	83.89%
CN(C)CCN(C)Cc1ccc(-c2ccc3c(Nc4ccc(Cl)cc4F)ccnc3c2)o1 [TCMDC-138388]	33.59%
N#Cc1ccc(N2CCN(Cc3cccc(-c4cccc(-c5nc6cc(C(F)(F)F)ccc6[nH]5)c4)c3)CC2)nc1.O=C(O)C(F)(F)F [TCMDC-133117]	-5.62%
CC(C)CN1CCCN(Cc2cccc(NC(=O)c3cc4ccccc4s3)c2)CC1 [TCMDC-141869]	-90.88%
CC(C)C[C@H](NC(=O)c1cc2ccccc2s1)C(=O)N[C@H]1CCN(Cc2ccc(OCCN3CCNCC3)c3ccccc23)C1 [TCMDC-140289]	107.5%

Structure (SMILES)	% Inhibition
O=C(Nc1ccnc2ccccc12)NC1CCN(CCc2ccccc2)CC1 [TCMDC-139687]	38.02%
Oc1ccccc1CN1CCC(CCOC(c2ccccc2)c2ccc(Cl)cc2)CC1 (stereo not drawn) [TCMDC-136039]	23.64%
COc1ccc(CCN(C)CCCOc2ccc(NC(=O)COc3cccc4sc5ccccc5c(=O)c34)cc2)cc1OC [TCMDC-132117]	17.11%
CN(C)CCCn1cncc1-c1ccc2ncnc(Nc3ccc4c(cnn4Cc4ccccc4)c3)c2c1 [TCMDC-138087]	-19.79%
COc1cc(Nc2ncc3c(C)nc(-c4cccc(Nc5ccc(CN6CCS(=O)(=O)CC6)cc5)c4)n3n2)cc(OC)c1OC [TCMDC-136003]	62.52%
O=C(Nc1cccc(-c2csc(NC(=O)c3ccc4ccccc4c3)n2)c1)c1ccc2ccccc2c1 [TCMDC-124033]	-5.611%
CS(=O)(=O)CCN(CCS(C)(=O)=O)Cc1ccc(-c2ccc3ncnc(Nc4ccc(OCc5cccc(F)c5)c(Cl)c4)c3c2)o1 [TCMDC-138624]	0.5882%
Clc1ccc(Cl)c2[nH]c(CNCCCNc3nc4ccccc4[nH]3)cc12 [TCMDC-139957]	50.82%
O=C(NCCN1CCCC1)c1cccc(-c2ccc(-c3nc4ccc(F)cc4[nH]3)cc2)c1 [TCMDC-132325]	-16.55%
COc1ccc(C2CC(c3cccs3)=NN2C(=O)c2ccccc2)cc1OC (stereo not drawn) [TCMDC-123755]	-49.1%
Cc1cc(NC(=O)c2ccco2)ccc1OC1CCN(Cc2ccc(F)cc2)CC1 [TCMDC-133749]	42.56%
CC1(C)N=C(N)N=C(N)N1OCCSCc1cc(Cl)sc1Cl [TCMDC-131620]	30.29%
CCCCOc1cc2c(cc1OCC)C(C=Cc1ccc(Cl)cc1Cl)=NCC2.Cl [TCMDC-137450]	76.64%
CCc1cc(N2CCN(c3ccccc3F)CC2)nc(SCc2ccc(C(=O)NC3CC3)o2)n1 [TCMDC-124808]	29.7%
O=C(Nc1ccc(O)c(-c2nc3ccccc3[nH]2)c1)c1ccc([N+](=O)[O-])cc1 [TCMDC-124222]	-7.746%
O=C(Nc1ccc(S(=O)(=O)N2CCOCC2)cc1)c1cc(-c2cc(Cl)ccc2O)n[nH]1 [TCMDC-125204]	-22.77%
Cc1cccc(C)c1OC(=O)CSc1nnc(-c2ccccc2O)o1 [TCMDC-125733]	-18.5%
Cn1cc(C2CCN(CCCCNC(=O)c3sc(-c4ccc(C(F)(F)F)cc4)nc3CO)CC2)c2ccccc21 [TCMDC-138778]	-59.88%
O=C(CSc1n[nH]c(=O)n1Cc1ccccc1)Nc1ccccc1-c1ccccc1 [TCMDC-123557]	0.01985%
Cn1cncc1C(=O)Nc1cccc(-c2cccc(-c3nc4ccccc4[nH]3)c2)c1 [TCMDC-137054]	26.78%
CC(C)Sc1nc2c(c(=O)n1CCc1ccccc1)C1(CCCC1)Cc1ccccc1-2 [TCMDC-123891]	-12.92%
NS(=O)(=O)c1ccc(CNc2ccc3ncc(-c4ccc(OC(F)(F)F)cc4)n3n2)cc1 [TCMDC-136685]	61.81%

Structure (SMILES)	% Inhibition
COc1cc(N)c(Cl)cc1C(=O)NCC1CCN(c2nc(C)cc(C)n2)CC1 [TCMDC-124850]	17.19%
Cc1cc(-c2cccc(CNC3CCCC3)c2)ccc1S(=O)(=O)NCCN1CCCC1 [TCMDC-132279]	103.9%
CN(CCCNCc1cccc2ccccc12)CCCNCc1cccc2ccccc12 [TCMDC-137905]	108.9%
CC[C@H]1CN2CC[C@H]1C[C@H]2[C@H](O)c1cc(-c2ccccc2F)nc2ccc(OC)cc12 [TCMDC-141193]	19.12%
O=C(Nc1ccc(C(F)(F)F)cc1)c1cc(Br)cnc1NCCCn1ccnc1 [TCMDC-136699]	4.282%
CCN(CC)S(=O)(=O)n1ncc2c3c(N)nc(N)nc3ccc21 [TCMDC-137302]	-23.31%
O=C(Nc1ccc(F)c(Cl)c1)c1cc([N+](=O)[O-])cc2cn[nH]c12 [TCMDC-123694]	-9.121%
O=C(Cn1c(CCc2cccc(F)c2F)cc(=O)c2ccccc21)N(Cc1ccc(-c2ccc(C(F)(F)F)cc2)cc1)C1CCN(CCO)CC1 [TCMDC-141226]	84.4%
COc1ccc(NC(=O)CCNc2ccnc(NCCc3ccc(F)cc3)n2)cc1 [TCMDC-134823]	38.74%
Oc1ccccc1CN(CCCN(Cc1ccccn1)Cc1ccccc1O)Cc1ccccn1 [TCMDC-138469]	77.52%
CCN(CC)C(=NC(=N)NCCCCCCNC(=N)N=C(Nc1ccc(Cl)cc1)N(CC)CC)Nc1ccc(Cl)cc1 [TCMDC-131807]	113%
CC(C)(C)c1ccc(CN2CCC(CNC(=O)c3cc(-c4cccc(Cl)c4)cs3)C2)cc1 (stereo not drawn) [TCMDC-134446]	98.88%
CC(C)C(C(=O)Nc1ccc2c(c1)OCO2)c1ccc(Cl)cc1 (stereo not drawn) [TCMDC-125398]	78.19%
CCc1nc(N)nc(N)c1-c1ccccc1 [TCMDC-124296]	-28.74%
Oc1ccc(Cl)c2c1C(c1ccccc1)=NCC2 [TCMDC-137522]	-9.659%
CCCCCCN1CCC(NCc2cccc3ccccc23)CC1 [TCMDC-141665]	-97.34%
Cc1cccc2nc(-c3ccc(-c4cccc(NC(=O)Nc5ccc(Cl)c(Cl)c5)c4)s3)[nH]c12 [TCMDC-133272]	-3.418%
CC(=O)Nc1ccc(CNC2Cc3ccc(-c4ccc(Cl)c(Cl)c4)cc3C2)cc1 (stereo not drawn) [TCMDC-133070]	12.53%
Cc1cc(NC(=O)Nc2ccc3sccc3c2)c2ccccc2n1 [TCMDC-138970]	36.17%
Cc1cccc2[nH]c(-c3cccc(-c4ccc(NC(=O)CCc5cnc[nH]5)cc4)c3)nc12 [TCMDC-132159]	-12.17%
O=C(c1cccs1)N(Cc1cccc(-c2ccc(CNC3CCCC3)cc2)c1)C1CCN(Cc2ccccc2)CC1 [TCMDC-140567]	107%
O=[N+]([O-])c1ccc(C(O)P(=O)(c2ccccc2)c2ccccc2)cc1 (stereo not drawn) [TCMDC-125871]	-5.463%
